A selection: hits, their analogues and other compounds. The true share with any hit is near 1.6%.
PABP FP inh = PABP poly(A) RNA binding inhibitors, primary screen, biochemical, fluorescence polarization, uHTS; 1% of 290,000 active; Polyadenylate-binding protein 1 (Homo sapiens), P11940; calls only at 35 µM;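 further: calls also rest on retests at 20 µM and on dose response follow-up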
eIF4H inh = human eIF4H binding inhibitors, primary screen, translation initiation inhibitor project, biochemical, uHTS, fluorescence polarization. Eukaryotic translation initiation factor 4H (Homo sapiens), Q15056. eIF4H fluorescence polarization binding assay. inhibition, % at 35 µM. 0.94% of 290,000 active;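 further: calls also rest on retests at 20 µM and on dose response follow-up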
eIF4E-4G inh = eIF4E–eIF4G protein interaction inhibitors, primary screen, biochemical, uHTS, TR-FRET, eIF4GI fragment; 0.37% of 220,000 active; Eukaryotic translation initiation factor 4E (Mus musculus) + Eukaryotic translation …; TR-FRET eIF4E-eIF4GI(517-606) binding, 2 h; AID 782, 2007; inhibition, % at 21.7 µM;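 active means inhibition above about 30%, limit read from the data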;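 further: 0% = full FRET control wells and 100% = background wells lacking eIF4GI fragment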
MLLE-PAM2 inh = inhibitors of PABP1 MLLE–PAM2 peptide binding, primary screen, biochemical, fluorescence polarization, FITC-PAM2, GST-MLLE. Polyadenylate-binding protein 1 (Homo sapiens), P11940. inhibition, % at 20 µM. 0.36% of 360,000 active; in the data active means inhibition above about 35%, passing the limit was not always enough;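 further: plate controls were DMSO wells with GST-MLLE for no effect and wells lacking GST-MLLE protein for full effect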
PERK inhibitor = block of dimerizer-induced PERK translation repression, primary screen, PERK inhibitor project, CHO PERK-DD cells, SEAP luminescence, HTS. Eukaryotic translation initiation factor 2-alpha kinase 3 (Homo sapiens), Q9NZJ5. CHO PERK-DD fusion, SEAP luminescence translation reporter. inhibition, % at 5.6 µM. 0.17% of 220,000 active;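 active means inhibition above the mean inhibition of all tested compounds plus 3 SD, set separately per screening campaign, cut at about 2.9% in these data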;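 further: PERK kinase domain activated by AP20187 dimerizer at 100 nM; 0% = DMSO with dimerizer and 100% = rapamycin at 8.4 µM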
Active calls of the source: *; i = inactive; ? = inconclusive; . = no result given; + = active, no number. Unless noted, how the calls were made is not given here.

SMILES	PABP FP inh	eIF4H inh	eIF4E-4G inh	MLLE-PAM2 inh	PERK inhibitor
COc1ccc2oc(=O)c(C(=O)OCc3ccccc3)cc2c1	i	-4	.	43*	.
CCOc1ccc(C(Nc2ccc(C)cc2)P2(=O)OCC(C)(C)CO2)cc1 (centres undefined)	+	98*	-7	5	0
CCC(CC)C(=O)Nc1cc([N+](=O)[O-])ccc1F	i	-4	1	-5	1
COc1ccc(NC(=O)Nc2ccc([N+](=O)[O-])cc2)cn1	+	82*	.	58*	.
Oc1c(C(c2ccco2)N2CCOCC2)sc2ncnn12 (centres undefined)	+	130	3	8	1
Cc1c(O)ccc2c3c(c(=O)oc12)CCCC3	i	-2	-1	11	3.7*
O=C(CSc1ccc(-c2ccco2)nn1)NCc1ccccc1	+	97*	7	32	1
S=c1nc[nH]c2c1ncn2C1CCCO1 (centres undefined)	i	2	-1	40*	1
C=C(C)CN(CC)c1nc(N)c2c(N)nc3c(c2c1C#N)CC(=O)N3C12CC3CC(CC(C3)C1)C2	+	76*	-16	-14	1
Nc1c(C(=O)C2CC2)sc2nc(-c3cccs3)cc(C(F)(F)F)c12	i	94*	1	i	1
OC1(c2ccc(Cl)cc2)CN(c2ccccc2)C2=[N+]1CCS2 (centres undefined)	i	-10	-4	37	0
COc1ccc(C2Nc3cccc4cccc(c34)N2)cc1Br	i	62*	.	-4	.
CC1=NN(S(=O)(=O)c2ccc(Cl)cc2Cl)C(=O)c2ccccc2O1	i	-4	-4	8	2
O=C1OCCC1Sc1nnc(-c2ccc(F)cc2)n1Cc1ccccc1 (centres undefined)	i	8	14	-67	1
O=C(Nc1cccc(C(=O)O)c1)/C(=C\c1cccc([N+](=O)[O-])c1)NC(=O)c1ccc(Br)cc1	.	.	.	-11	.
Cc1ccc(OCC(=O)Nc2nnc(S(=O)(=O)N3CCCCCC3)s2)cc1	i	66*	.	-13	.
COC(=O)c1ccc(NC(=O)CSC2=NC(=O)C(c3ccccc3)C(=O)N2)cc1 (centres undefined)	i	2	2	18	2
COC(=O)c1cc([N+](=O)[O-])c(-n2cncn2)c([N+](=O)[O-])c1	+	71	0	2	1
C=CCNC(=O)CSc1nnc(-c2ccccn2)n1Cc1ccccc1	+	?	1	5	-1
CN(C)c1ccc(O)c2c1CC1CC3C(N(C)C)C(=O)C(C(N)=O)=C(O)[C@@]3(O)C(=O)C1=C2O (some centres undefined)	.	.	.	10	.
CC(=O)C1=C(C)NC(SCc2cccc3ccccc23)=C(C#N)C1c1ccco1 (centres undefined)	i	38	0	-5	0
Cc1cc(C)nc(SCc2nnc(SCC(N)=O)n2Cc2ccco2)n1	i	-1	2	-43	1
O=C(CSc1ccccn1)N/N=C/c1cc([N+](=O)[O-])ccc1O	i	12	-13	-3	1
Cc1cc(NC(=O)/C=C\C(=O)O)c([N+](=O)[O-])cc1C	i	2	-2	2	2
COc1ccc2[nH]c(=O)c(C(c3nnnn3CC3CCCO3)N3CCc4ccccc4C3)cc2c1 (centres undefined)	i	2	.	37	1
SMILES	PABP FP inh	eIF4H inh	eIF4E-4G inh	MLLE-PAM2 inh	PERK inhibitor
CCOc1cccc(=O)c2c(C)oc(C)c12	i	-1	0	44*	-1
CCSc1nc(N2CCOCC2)c2c(c1C#N)CC(C)(C)N(C)C2	i	96	-5	15	-2
Cc1ccc(Cn2nc(C)c(NC(=O)CSc3nc4c(c(C(F)(F)F)n3)CCc3ccccc3-4)c2C)cc1	i	-2	30*	9	1
CCn1c(=O)c(C)nn2c3ccccc3nc12	i	-7	-13	3	1
O=C(O)CSc1cc(NS(=O)(=O)c2ccc(Br)cc2)c2ccccc2c1O	i	6	.	46*	.
CCn1c(=S)[nH]c2scc(-c3cccs3)c2c1=O	i	12	-6	-4	0
Cc1cc2cc(CNC(=O)c3ccc4c(c3)OCO4)ccc2n1C	+	61*	1	56*	0
CC(=O)Nc1ccc(S(=O)(=O)NCCC(=O)Nc2ccc(C)c(F)c2)cc1	i	9	.	0	.
CC(=O)Nc1nnc(SCc2cc(=O)c(OC(=O)c3ccccc3)co2)s1	i	-1	0	14	1
O=C(NCc1cccnc1)/C(=C/c1ccco1)NC(=O)c1ccccc1	i	-9	-6	15	1
COc1ccc(C2=CC(=O)C[C@H](c3ccc(F)cc3)C2)c(OC)c1	.	.	.	4	.
CCCCN(CCCC)CCNC(=O)c1cn(C)c2ccc(S(=O)(=O)N3CCCC3)cc2c1=O	.	.	.	-4	.
Cc1cc([N+](=O)[O-])ccc1NCc1ccco1	i	-16	-2	5	0
Clc1ccc(-c2nnc(CSc3nnc(-c4cccs4)n3Cc3ccccc3)o2)cc1	i	-5	4	-1	-1
CCOC(=O)c1c(N2C(=O)CC(Sc3ccccc3C(=O)O)C2=O)sc2c1CCCC2 (centres undefined)	i	-13	1	49*	2
Cc1nc(N)sc1-c1csc(Nc2cccc(C(=O)O)c2)n1	+	85*	.	-28	.
Cc1cc(C)n(CC(=O)N/N=C/c2ccccn2)n1	i	2	-3	10	0
Cc1ccc(S(=O)(=O)N2CCOCC2)cc1C(=O)N1C(=O)c2cccc(N)c2C1=O	+	57*	-19	10	1
Cc1noc(C)c1-c1csc(N2CCC(C(N)=O)CC2)n1	.	.	.	40*	.
O=C1NC(=S)SC1=Cc1ccc2c(c1)OCO2	.	.	.	5	.
Oc1ccc(N=Cc2ccc(-c3cccs3)s2)cc1	i	51*	3	-3	0
O=C(NC(CCl)c1ccccc1)c1ccc(Cl)cc1 (centres undefined)	i	-1	-1	-4	1
CC1(C(=O)N2CCCCC2)CCN1C(=O)Cc1ccc(-c2ccccc2)cc1 (centres undefined)	.	.	.	-5	.
COC(=O)/C=C/CC(C)OS(N)(=O)=O (centres undefined)	i	3	.	8	.
Cc1cccc(-n2c(=O)c3c4c(sc3n3c(=S)[nH]nc23)CCC4)c1	i	4	32*	-71	0
CCOC(=O)C1CCN(C(=O)C2CC(=O)N(c3ccc4c(c3)OCCO4)C2)CC1 (centres undefined)	+	19	.	-2	.
Cc1cc(Sc2nc(N)ncc2[N+](=O)[O-])ncn1	i	8	4	26	0
CC1=CC(C)C2(COC(c3ccc[n+](C)c3)OC2)C(C)C1 (centres undefined)	+	-2	8	-134	0
C=CC[n+]1c(-c2ccc(OC)cc2)csc1NNC(=O)Nc1ccccc1	+	70*	12	-51	-1
